Shown are actives, neighbours in structure and some others; about 7.5% of the full set was active somewhere.
ELG1 repair inh – blocks ELG1-dependent DNA repair in HEK293T cells | HEK293T ELG1-luciferase reporter, luminescence, 16 h; DNA damage induced by 5-fluorouridine | Potency, µM (doses to about 46.1 µM), without a hit: at the top dose activity change, negative = inhibition, hits mostly inhibitors | 330,000 compounds, 2.3% hits | AID 504467; also: potency is read from the fitted curve at half-maximal effect; nearly all actives have a fitted effect of over 55% in size
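Cells (2,000 per well) received 5-fluorouridine plus test compound or DMSO and were incubated 16 hr at 37 °C, 5% CO2. Luciferase activity was read by luminescence 30 min after ONE-Glo addition; signal suppression marked inhibition of damage-induced ELG1 function.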
TSHR antag – human thyrotropin receptor antagonism. activity change, negative = inhibition, % at 11.5 µM. 330,000 compounds, 0.2% hits. TSHR-expressing cells, TSH-stimulated cAMP HTRF, 2 h; stronger effect = lower value. AID 504810;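 active = activity change below a set negative limit, meaning inhibition stronger than a set level, cut at about -70% in these data; inconclusive = activity change between two set negative limits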
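Inhibition of cAMP made by TSHR-expressing cells under TSH stimulation (4nM final, EC80; 2 h, 37 deg C) is quantified with a one-step lysis HTRF kit, anti-cAMP cryptate versus cAMP-d2.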
RORgamma inh – blocks mouse ROR gamma transcriptional activity; P51450; Drosophila S2 Gal4-RORgamma UAS-luciferase reporter, 20 h; Potency, µM (highest dose often 53.6 µM), inactives show top-dose activity change, negative = inhibition, most hits filed as inhibitors; 310,000 compounds, 5.4% hits; AID 2551; also: potency is read from the fitted curve at half-maximal effect; nearly all actives have a fitted effect of over 60% in size
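Luciferase reporter read in Schneider cells carrying Gal4-RORγ (mouse) and UAS-Photinus luciferase; cells given compound 1 h before 700 uM copper sulfate induction, then incubated 20 h at ambient temperature.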
B2AR arrestin – beta2AR (human) beta-arrestin recruitment activity | P07550 | beta-arrestin recruitment to beta2AR, cell-based reporter | Potency, µM (highest dose often 46.1 µM), without a hit: at the highest dose activation, actives largely listed as activators | 330,000 compounds, 0.02% hits;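 also: potency is read from the fitted curve at half-maximal effect; 0% = DMSO controls and full agonism = EC100 isoproterenol or metaproterenol; nearly all actives have a fitted effect of over 65% in size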
Target sequence (P07550 whole entry, looked up): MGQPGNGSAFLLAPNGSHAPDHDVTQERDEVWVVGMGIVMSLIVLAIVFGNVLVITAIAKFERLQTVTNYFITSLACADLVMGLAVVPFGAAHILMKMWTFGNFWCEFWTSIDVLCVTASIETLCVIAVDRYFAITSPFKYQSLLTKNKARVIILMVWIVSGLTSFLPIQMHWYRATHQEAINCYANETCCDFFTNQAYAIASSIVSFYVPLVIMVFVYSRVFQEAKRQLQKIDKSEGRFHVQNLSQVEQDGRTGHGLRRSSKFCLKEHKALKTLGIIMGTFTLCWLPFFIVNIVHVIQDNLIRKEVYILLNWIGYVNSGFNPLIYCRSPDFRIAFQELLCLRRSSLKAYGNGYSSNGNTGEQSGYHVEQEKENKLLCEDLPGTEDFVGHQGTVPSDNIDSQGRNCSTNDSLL
Gal4-VP16 FLuc – inhibits Gal4-VP16 luciferase reporter, ROR gamma counter-screen; Drosophila S2 Gal4-VP16 UAS-luciferase, luminescence, 20 h; Potency, µM (doses to about 53.6 µM), inactives show at the top dose activity, negative = inhibition, usual class: inhibitors; 310,000 compounds, 3.5% hits; AID 2546;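 also: Gal4-VP16 expression switched on by copper sulfate through the metallothionein promoter; potency is read from the fitted curve at half-maximal effect; nearly all actives have a fitted effect of over 50% in size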
* marks the source's active call; other numbers are inactive results; ? = inconclusive; / = no result given; [ ] = another dose, or the depositor's remark. Unless noted, calls follow the shape of the dose curve; as a rule, active = well fitted curve in the direction sought with a large enough effect; inconclusive = small, poorly fitted or top-dose-only effect, or another doubt; inactive = no such curve, though single readings can be large; an effect the other way counts as inactive or inconclusive. Unless noted, % is scaled to controls: 0 for no effect and ±100 for the full control effect.

SMILES | ELG1 repair inh | TSHR antag | RORgamma inh | B2AR arrestin | Gal4-VP16 FLuc
O=[N+]([O-])c1cc(/C=N/N/C(=N/c2ccccn2)c2ccccn2)ccc1O | ? | 6 | 1.4µM* | 0% | 4.5µM*
CNc1sc(C(=O)c2ccc(F)cc2)c(N)c1-c1nc2ccccc2s1 | ? | -10 | 10µM* | 7% | ?
CC(C)c1ccc(NC2CCCN(C(=O)CCc3cnn(C)c3)C2)cc1 (centres undefined) | 8% | -12 | 2% | 0% | 6%
Cc1ccc(NC(C)c2cc(Cl)ccc2O)cc1 (centres undefined) | -17% | 11 | ? | 3% | 13µM*
O=C(CCS(=O)(=O)Cc1ccccc1F)NCCc1ccc(Cl)cc1 | ? | 4 | -1% | 0% | -13%
CCCCOc1cccc(C(=O)NC(=S)Nc2cccc(C(F)(F)F)c2)c1 | 7% | -11 | 4.5µM* | -1% | 2.8µM*
COc1cccc(CNS(=O)(=O)c2c(C)[nH]c(C)c2C(=O)N2CCCC2)c1 | 2% | -5 | 3% | 0% | -4%
CCC(=O)NC(c1ccc(C)cc1)c1cc([N+](=O)[O-])c2cccnc2c1O (centres undefined) | -18% | -4 | 2.5µM* | -1% | 2.8µM*
CCCCCCCCCCCCCCCCCC(=O)OCC(O)CO (centres undefined) | / | / | 5%[10 µM] | / | -13%
CC1Sc2ccc(S(=O)(=O)N3CCC(C(=O)N(C)Cc4ccccc4)CC3)cc2NC1=O (centres undefined) | 7.3µM* | -12 | ? | 0% | ?
CSc1cccc(NC(=S)N(CCN(C)C)C(C)c2ccccn2)c1 (centres undefined) | ? | 17 | 18µM* | 0% | ?
COc1ccc(NC(=O)c2ccc3c(=O)n(-c4ccc(OC)cc4OC)c(=S)[nH]c3c2)cc1 | ? | -21 | 5µM* | 0% | 11µM*
NNC(=O)c1oc2nc(-c3ccco3)cc(-c3ccco3)c2c1N | ? | 4 | -8% | 0% | -18%
CCC1=C2CC[C@H]3C(=O)N(CC(=O)OC)C(=O)[C@H]3[C@H]2[C@@]2(C)C(=O)N(Cc3ccccc3)C(=O)N2C1=O | / | / | -4% | / | 0%
COc1ccccc1Cn1c(/C=C/c2ccccc2)nc2ccccc21 | ? | 3 | ? | 0% | 22µM*
COc1cc(/C=N/NC(=O)c2nc(-c3ccccc3)n(-c3ccccc3)n2)ccc1O | ? | -4 | -1% | 0% | -6%
O=C(Cc1nc2ccccc2[nH]1)c1cccc([N+](=O)[O-])c1 | 4.1µM* | -5 | -17% | 5% | -3%
CCN(CC)CCNC(=O)c1c(C)[nH]c(/C=C2\C(=O)Nc3ccc(F)cc32)c1C | / | / | -9%[10 µM] | / | -11%
Cn1cnc([N+](=O)[O-])c1S(=O)(=O)c1ccc(Cl)cc1 | ? | 3 | 3.5µM* | 0% | 5µM*
S=c1[nH]nc(-c2cccnc2)n1-c1ccccc1 | -11% | 5 | 7.9µM* | -1% | ?
COc1cc2c(C#N)c(N3CCN(C)CC3)nc(N)c2c(N)n1 | 3% | -6 | -8% | 0% | -16%
COCCCNC(=S)NC1CCCCC1 | 7% | 4 | 11µM* | 0% | ?
CC(C)(C)c1ccc(C(=O)N/C(=C\c2cccc([N+](=O)[O-])c2)C(=O)Nc2cccc(C(=O)O)c2)cc1 | 8% | -16 | / | 0% | /
C[Si](C)(C/C=C/CC[C@H](O)C1=CCCCC1=O)c1ccccc1 | / | / | 3% | / | -4%
CCOC(=O)c1ccc(NC(=O)c2cn(CCC#N)nc2-c2ccc3c(c2)OCCO3)cc1 | 15µM* | 11 | 25% | 0% | 2%
SMILES | ELG1 repair inh | TSHR antag | RORgamma inh | B2AR arrestin | Gal4-VP16 FLuc
CC(C)C(NC(=O)C(CC(=O)O)NC(=O)C(CCCCN)NC(=O)C(N)CCCN=C(N)N)C(=O)NC(Cc1ccc(O)cc1)C(=O)O (centres undefined) | / | / | 1% | / | 1%
CN(Cc1ccccc1)C(=O)c1ccc(NC(=O)Cc2cccc(NC(=O)C3CCCN(C(=O)C4CCCCC4)C3)c2)cc1 (centres undefined) | 15µM* | 10 | / | 0% | /
COC(=O)CNC(=O)C1(CC(C)C)C=CCN1C(C)=O (centres undefined) | / | / | 7% | / | 13%
C=CCn1c(SCC(=O)NC2CCCCC2)nnc1-c1sc(N)nc1C | 4% | -3 | -1% | 0% | 1%
O=C(NNC1=C(C(=O)C(F)(F)F)CCC1)c1ccc(Cl)cc1 | ? | -10 | 11µM* | -1% | ?
Cc1noc(C)c1C(=O)N1CCC2(CCN(Cc3cc(C(F)(F)F)cc(C(F)(F)F)c3)CC2)CC1 | / | / | -37% | / | 4%
C=CCOn1c(C)c(C(C)=O)c2c3nonc3ccc21 | 10µM* | -10 | 0% | 0% | 0%
COc1ccc(-c2nc(CN3CCN(Cc4cccc(F)c4)CC3)c(C)o2)cc1 | -9% | 4 | ? | 0% | -28%
Cc1cc(C)c(S(=O)(=O)NCCc2ccncc2)c(C)c1 | -9% | 18 | -14% | 5% | -4%
Cc1nc2ccc(NC(=O)Nc3ccnc4cccnc34)cc2o1 | / | / | 39% | / | 5%
CN1c2ccsc2/C(=N/NC(=O)c2c(F)cccc2F)CS1(=O)=O | -12% | 13 | 3.2µM* | 0% | 5µM*
CCN1CCN(CCCNC(=O)c2cc3c(s2)-c2ccccc2OC3)CC1 | ? | -2 | -38% | 0% | -7%
Cc1ccc2nc(-c3ccc(O)cc3)c(Nc3ccc4c(c3)OCCO4)n2c1 | 16% | 6 | -38% | 0% | 6%
Cc1ccc(NC(=O)CC2CCCC2)c(Br)c1 | ? | -3 | -6% | 0% | -3%
O=c1cc(-c2ccc(O)cc2)oc2ccccc12 | ? | -9 | 10% | 0% | 0%
COc1ccccc1NC(=S)NCc1ccc2c(c1)cc(C)n2C | -6% | 4 | 5.6µM* | 0% | ?
CSC1=NC(NCCCO)c2c(sc3c2CC(C)(C)OC3)N1 (centres undefined) | 21µM* | 4 | 30% | -1% | -5%
CC(C)N=c1scc(-c2ccco2)n1/N=C/c1ccc(O)c(O)c1 | ? | -43 | 1.4µM* | -1% | 16µM*
Cc1cccc(OCCCC(=O)Nc2ccc(Br)cc2)c1 | -13% | -2 | 55% | 0% | 4%
CC(=O)c1cccc(NC(=O)CSc2nc(C3CC3)nc3ccccc23)c1 | -15% | -10 | 28% | 0% | 16%
COc1ccc(Oc2ncc3nc(-c4cn(C)c5ccccc45)c(=O)n(C)c3n2)cc1 | / | / | 3% | / | -10%
Cc1ccc(C(=O)N2N=C(c3ccc(NS(C)(=O)=O)cc3)CC2c2cccs2)cc1 (centres undefined) | ? | -9 | 0% | 0% | 2%
COc1ccc(Oc2ncc3ncc(=O)n(Cc4cccs4)c3n2)cc1 | / | / | 3% | / | -2%
CC(=O)c1c(N2CCOCC2)[nH]c(-c2ccccc2)nc1=S | -5% | 17 | 1.1µM* | 0% | 5µM*
COc1ccc(C(=O)NC2CCCc3c2cnn3-c2ccc(C)c(C)c2)c(OC)c1OC (centres undefined) | 18µM* | -3 | ? | 0% | -26%
CN(Cc1ccccc1)c1ncnc2ccc(Br)cc12 | 18µM* | -12 | -35% | 0% | -6%

Assay outcomes (PubChem BioAssay)
